# Assay outcomes deposited in PubChem by National Center for Advancing Translational Sciences (NCATS).
# Compounds with a hit are over-represented: about 7.6% of the library has one in this group of screens.
# KCNH2 3.1 block – blocks the human KCNH2 3.1 channel isoform | U2OS KCNH2 3.1, thallium flux FluxOr; hits give low values | activity change, % (tested at about 1.8 µM) | 0.95% of 340,000 active;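 active = maximum activity change below -70%; inconclusive = maximum activity change from -70% to -50%; inactive = maximum activity change above -50%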;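 also: thallium influx rate constant from kinetic fluorescence after stimulation buffer; % is scaled to controls: 0 for no effect and ±100 for the full control effect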
#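 FluxOr-based Tl+ influx in U2OS cells transduced with KCNH2 3.1 virus; rate constants normalized to DMSO controls.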
# KB-3-1 tox – kills parental KB-3-1 adenocarcinoma cells. KB-3-1 viability, CellTiter-Glo ATP luminescence, 72 h. Potency, µM (doses to about 46.1 µM), hits mostly cytotoxic. 1.4% of 400,000 active. AID 1347075; also: potency is read from the fitted curve at half-maximal effect; % is scaled to controls: 0 for no effect and ±100 for the full control effect; nearly all actives have a fitted effect of over 60% in size
#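 Screening of KB-3-1 cells (DMEM, 10% FBS, phenol-red free) ran from lowest to highest compound concentration; after 72 h at 37 °C viability was read luminescently and curves fitted.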
# KB-V1 cytotox – KB-V1 MDR subline cytotoxicity; KB-V1 MDR cells viability, CellTiter-Glo, 72 h; Potency, µM (titrated, usually from 46.1 µM), usual class: cytotoxic; 3.4% of 400,000 active; also: potency is read from the fitted curve at half-maximal effect; % is scaled to controls: 0 for no effect and ±100 for the full control effect; nearly all actives have a fitted effect of over 60% in size
#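 Cytotoxicity via CellTiter-Glo luminescence after 72 h compound exposure at 37 degrees C. Cells: drug-selected KB-V1 line, DMEM phenol-red free plus 10% FBS. Compounds tested at multiple concentrations; normalized data fitted to concentration-effect curves.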
# MCF10A rerep – induces DNA re-replication in MCF 10a normal breast cells; 2.9% of 350,000 active; MCF 10A DNA re-replication, Hoechst nuclear intensity, 48 h; Potency, µM (top dose mostly 46.1 µM), inactives show at the top dose activity, positive = re-replication, actives largely listed as activators; also: potency is read from the fitted curve at half-maximal effect; % of control where 0% means no effect; nearly all actives have a fitted effect of over 50% in size
# SW480 rerep – inducers of DNA re-replication in SW480 colon cancer cells | SW480 DNA re-replication, Hoechst DNA content imaging, 48 h | Potency, µM (titrated, usually from 46.1 µM), for inactives: top-dose re-replication activation, usual class: activators | 1.8% of 340,000 active | AID 624297; also: potency is read from the fitted curve at half-maximal effect; % of control where 0% means no effect; nearly all actives have a fitted effect of over 55% in size
#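 SW480 cells exposed to compounds for 48 hr at 37 C, 5% CO2, then Hoechst-stained 40 min. Nuclear DNA content imaged by fluorescence scanning (405 nm excitation, 500-530 nm emission); re-replication scored as increased high-intensity nuclei.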
# KCNH2 WT inh – blocks the wildtype human KCNH2 potassium channel; activity change, % at 1.84 µM; Q12809; AID 720551; 0.37% of 340,000 active; U2OS, BacMam KCNH2, thallium flux FluxOr; hits give low values;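 active = maximum activity change below -70%; inconclusive = maximum activity change between -70% and -50%; inactive = maximum activity change above -50%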; also: % is scaled to controls: 0 for no effect and ±100 for the full control effect
# Target sequence (Q12809 whole entry, looked up): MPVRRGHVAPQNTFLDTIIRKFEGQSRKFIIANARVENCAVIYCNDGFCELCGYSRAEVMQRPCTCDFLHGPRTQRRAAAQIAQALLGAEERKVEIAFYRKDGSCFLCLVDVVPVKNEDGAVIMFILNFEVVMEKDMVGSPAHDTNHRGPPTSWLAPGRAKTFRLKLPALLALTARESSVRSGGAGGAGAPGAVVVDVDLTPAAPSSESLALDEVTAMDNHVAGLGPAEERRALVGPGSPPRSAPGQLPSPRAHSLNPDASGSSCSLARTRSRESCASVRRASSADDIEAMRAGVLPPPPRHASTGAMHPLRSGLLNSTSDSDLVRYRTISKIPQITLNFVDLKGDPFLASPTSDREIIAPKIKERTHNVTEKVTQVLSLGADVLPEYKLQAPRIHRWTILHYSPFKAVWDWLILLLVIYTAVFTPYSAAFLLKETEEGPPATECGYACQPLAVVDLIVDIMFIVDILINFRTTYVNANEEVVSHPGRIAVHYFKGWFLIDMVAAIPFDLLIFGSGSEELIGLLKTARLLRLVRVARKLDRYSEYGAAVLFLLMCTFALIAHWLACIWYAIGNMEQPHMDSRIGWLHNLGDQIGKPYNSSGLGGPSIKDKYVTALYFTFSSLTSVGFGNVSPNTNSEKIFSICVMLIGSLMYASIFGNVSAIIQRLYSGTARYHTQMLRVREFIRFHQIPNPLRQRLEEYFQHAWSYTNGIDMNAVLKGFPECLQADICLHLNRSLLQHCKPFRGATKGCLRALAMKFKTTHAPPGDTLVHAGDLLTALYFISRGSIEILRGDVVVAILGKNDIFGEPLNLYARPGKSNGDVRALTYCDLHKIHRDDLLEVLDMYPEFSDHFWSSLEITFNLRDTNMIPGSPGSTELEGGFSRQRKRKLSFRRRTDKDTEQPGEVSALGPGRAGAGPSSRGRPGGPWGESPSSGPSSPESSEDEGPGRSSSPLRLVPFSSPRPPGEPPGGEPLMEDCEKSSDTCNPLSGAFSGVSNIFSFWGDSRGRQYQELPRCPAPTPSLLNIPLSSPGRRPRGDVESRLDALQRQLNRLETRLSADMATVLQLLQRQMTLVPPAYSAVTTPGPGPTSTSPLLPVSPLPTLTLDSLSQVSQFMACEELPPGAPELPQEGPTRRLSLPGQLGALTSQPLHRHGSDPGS
#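 U2OS cells were transduced with wild-type KCNH2 virus (2.03 x 10^8 / mL) for 4 h at room temperature, then cultured overnight at 37 C. Thallium flux was read with FluxOr dye. Rate constants were normalized to DMSO controls.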
# * hit, by the source's call; i = inactive; ? = inconclusive; / = no result given; ! = repeats disagree. Unless noted, calls follow the shape of the dose curve; as a rule, active = well fitted curve in the direction sought with a large enough effect; inconclusive = small, poorly fitted or top-dose-only effect, or another doubt; inactive = no such curve, though single readings can be large; an effect the other way counts as inactive or inconclusive.
SMILES,KCNH2 3.1 block,KB-3-1 tox,KB-V1 cytotox,MCF10A rerep,SW480 rerep,KCNH2 WT inh
O=C(/C=C/c1ccccc1Cl)c1cccnc1,-4,i,?,5.8µM*,?,-2
CC(=O)N1CCc2cc(S(=O)(=O)NC(CC(C)C)C(=O)Nc3ccc(C(C)C)cc3)ccc21 (stereo unspecified),/,i,i,/,/,/
CC1=NN(c2nc3ccccc3[nH]2)C(=O)C1Cc1ccccc1 (stereo unspecified),-16,?,?,?,2.9µM*,-11
O=C(COc1ccc2ccccc2c1Br)N1CCN(c2ccccn2)CC1,1,?,23µM*,97%,?,13
Cc1ccc(-c2cc(NC(=O)CCl)n(-c3ccccc3)n2)cc1,8,?,?,?,?,6
Cc1cc(C)c2nc(N(Cc3cccnc3)C(=O)c3ccc(S(=O)(=O)N(C)C)cc3)sc2c1,/,i,i,/,/,/
O=C(c1ccc(Cl)cc1)c1cc([N+](=O)[O-])ccc1N1CCOCC1,6,?,1.8µM*,?,0.65µM*,11
CCOC(=O)N1CCN(CC(=O)Nc2c(C(=O)OC)[nH]c3ccc(Cl)cc23)CC1,6,16µM*,2.3µM*,29%,2%,3
O=C(NNC(=O)c1cccc(S(=O)(=O)N2CCN(c3ccccc3)CC2)c1)c1ccc(Cl)cc1,-22,i,16µM*,?,-4%,11
CCCNC(=S)N(Cc1ccccc1)Cc1nc2ccccc2c(=O)[nH]1,-2,?,5.2µM*,-3%,-106%,1
C[C@H](CO)N1C[C@H](C)[C@@H](CN(C)C(=O)CN2CCOCC2)Oc2cc(Br)ccc2S1(=O)=O,8,i,i,/,/,0
CCOc1ccc(NC(=O)COC(=O)CCC(=O)c2cccs2)cc1,-2,i,i,9%,?,-2
CSCCC(NS(=O)(=O)c1ccccc1F)C(=O)NCc1cccs1 (stereo unspecified),11,i,i,-1%,50%,3
O=C1C=C(Nc2ccc(Cl)cc2Cl)CC(c2ccco2)C1 (stereo unspecified),-3,6.5µM*,7.3µM*,?,16µM*,-1
CC(C)(C)NC(=O)CN(C(=O)C(=O)Nc1ccc2c(c1)OCCO2)C(C)(C)C,-19,i,?,0%,-3%,8
Nc1nnc(CC(c2ccccc2)c2ccccc2)s1,3,i,23µM*,17%,-2%,13
Cc1ccc(NC(=O)CC(C)c2ccccc2)cc1S(=O)(=O)N1CCOCC1 (stereo unspecified),3,i,?,?,-3%,-5
Cn1cc(S(=O)(=O)NC2CCCCC2)c(=O)n(C)c1=O,-27,i,i,-1%,-28%,0
Nc1cccc2c1C(=O)N(CCOc1ccccc1F)C2=O,-17,i,i,18µM*,?,-2
COc1cccc(C2C(C(=O)Nc3ccc(Cl)cc3)=C(C)Nc3c(C(=O)Nc4ccccc4)cnn32)c1OC (stereo unspecified),/,i,i,/,/,/
COc1ccc(Br)cc1C(=O)Nc1cccc(C)c1,-9,i,i,-5%,3%,-8
CCOC(=O)N1CCN(c2ccc(S(=O)(=O)N(Cc3ccccc3)Cc3ccccc3)cn2)CC1,-10,i,5.8µM*,-7%,2%,5
CCCCc1c(-c2ccccc2Br)ncn1CCc1ccccc1OC,/,?,15µM*,/,/,/
O=C(Nc1ccccc1)c1ccc(-c2ccc(Br)cc2)o1,-1,i,i,21µM*,?,8
Cc1ccc(S(=O)(=O)NC(C)(C)CN2CCNCC2)cc1,-26,i,i,?,21µM*,-6
SMILES,KCNH2 3.1 block,KB-3-1 tox,KB-V1 cytotox,MCF10A rerep,SW480 rerep,KCNH2 WT inh
O=C(NC1CCCCC1)C(c1ccc(F)cc1)N(Cc1ccco1)C(=O)c1csnn1 (stereo unspecified),10,i,i,2%,-6%,-4
CCCn1nnc(NC(=S)NC(=O)c2ccccc2OC)n1,23,i,i,-1%,-3%,16
COc1ccc(/C=C2\N=C(SC)N(c3ccccc3OC)C2=O)cc1,-12,?,i,?,18µM*,-4
Cc1cc(NC(=O)CSc2nc(C(C)C)nc3ccccc23)no1,-5,?,?,26µM*,?,1
NC(c1csc(NC(=O)Nc2ccccc2)n1)C1CCCCC1 (stereo unspecified),/,?,18µM*,/,/,/
Cc1noc(C)c1COc1ccccc1C(=O)N1CCN(S(=O)(=O)c2ccccc2C#N)CC1,-9,i,15µM*,4%,-5%,-3
O=C(Nc1ccc(Cl)cc1C(=O)NCC1CCCO1)c1ccc(Cl)cc1Cl (stereo unspecified),-2,i,10µM*,?,-63%,-6
Cc1cccc(C)c1NC(=O)COC(=O)C1Cc2ccccc2CN1C(=O)c1ccccc1 (stereo unspecified),-3,i,8.2µM*,0%,0%,-25
C=CCSc1nnc(CSc2nc3sc4c(c3c(=O)[nH]2)CCCC4)n1-c1ccccc1,1,i,21µM*,?,?,1
Cc1ccc(C2(CCNCc3ccc(N(C)C)cc3)CCOC(C(C)C)C2)cc1 (stereo unspecified),-12,?,?,?,?,12
Cc1cc(=O)oc2c(O)c(O)ccc12,-8,i,?,-52%,-8%,-6
CCOc1ccc(NS(=O)(=O)c2ccc(NS(=O)(=O)c3ccc(SC)cc3)cc2)cc1,-7,i,23µM*,?,0%,-16
O=[N+]([O-])c1cccc(-c2nnc(-c3ccccc3)o2)c1,-4,i,i,?,-4%,-5
CCn1cnc2c1c(=O)n(Cc1cccc(Br)c1)c(=O)n2Cc1ccccc1,-7,?,18µM*,13%,3%,-2
COc1cc(C(=O)Nc2ccc(S(=O)(=O)NC(C)(C)C)cc2)cc(OC)c1OC,11,i,i,?,1%,21
CCCC12CN3CC(CCC)(CN(C1)C3c1ccc(OC(C)C)cc1)C2=O (stereo unspecified),/,i,i,/,/,/
CCN(CC)c1ccc(NC(=O)c2cc(OC)cc(OC)c2)c(C)c1,2,0.92µM*,1.2µM*,2.1µM*,4.6µM*,1
CC(C)CNC(=O)c1cccc(NC(=O)CSc2ccc(Cl)cc2)c1,-5,i,i,0%,/,2
O=C(Nc1nc2c(s1)CCCC2)c1ccc(Br)o1,5,i,i,-3%,0%,-5
COc1cc(S(=O)(=O)N2CCN(c3ccccc3)CC2)ccc1Cl,-1,i,23µM*,7%,6%,2
